MmCpn inh: inhibitors of Methanococcus maripaludis chaperonin TRiC (MmCpn); purified Mm-Cpn ATPase, ADP Transcreener TR-FRET; Potency, µM (titrated, usually from 76.9 µM), inactives show at the top dose activity, negative = inhibition, actives largely listed as inhibitors; actives 0.031% (n = 330,000); also: potency is read from the fitted curve at half-maximal effect; nearly all actives have a fitted effect of over 80% in size
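Compound-treated chaperonin, 25 nM final, turns over 10 uM ATP at 37°C for 30 min following a 10 min preincubation; ADP generated competes with ADP-d2 for Eu-cryptate antibody, lowering FRET.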
VDR inhibitor: inhibitors of human vitamin D receptor; VDR-SRC2-3 peptide fluorescence polarization, 2 h; Potency, µM, for the others: max response, negative = inhibition, most hits filed as inhibitors; P11473; actives 0.93% (n = 400,000); also: potency is read from the fitted curve at half-maximal effect
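VDR–SRC2-3 interaction, FP format. Cmpds 23 nl via pintool, brief spin, 2 h ambient incubation.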
Sfp PPTase inh: blocks B. subtilis Sfp PPTase activity; AID 1490; actives 3.5% (n = 310,000); Biochemical Sfp PPTase activity, qHTS; Potency, µM, for inactives: largest response in the series, negative = inhibition, usual class: inhibitors;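 also: the enzyme is Sfp with the accession as filed and its product quenches rhodamine fluorescence; potency is read from the fitted curve at half-maximal effect; 0% = enzyme reaction without inhibitor and -100% = no enzyme wells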
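Fluorescence-quenching assay with 15 nM Sfp, 5 uM rhodamine-CoA and 12.5 uM BHQ-2-labelled ybbR peptide in pH 7.6 Hepes/MgCl2 buffer. Enzyme was pre-incubated with compound for 15 min at room temperature. Rate was taken from the 30-min fluorescence change (525/598 nm).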
PLK1 PBD block: PLK1 (human) polo-box domain binding inhibition; P53350; Plk1 PBD binding of FITC phosphopeptide, fluorescence polarization; Potency, µM, without a hit: max response, negative = inhibition, usual class: inhibitors; actives 2.8% (n = 360,000); AID 720504; also: potency is read from the fitted curve at half-maximal effect; series mostly up to about 57 µM; nearly all actives have a fitted effect of over 65% in size
Target sequence (P53350 whole entry, looked up, the tested form may be a part): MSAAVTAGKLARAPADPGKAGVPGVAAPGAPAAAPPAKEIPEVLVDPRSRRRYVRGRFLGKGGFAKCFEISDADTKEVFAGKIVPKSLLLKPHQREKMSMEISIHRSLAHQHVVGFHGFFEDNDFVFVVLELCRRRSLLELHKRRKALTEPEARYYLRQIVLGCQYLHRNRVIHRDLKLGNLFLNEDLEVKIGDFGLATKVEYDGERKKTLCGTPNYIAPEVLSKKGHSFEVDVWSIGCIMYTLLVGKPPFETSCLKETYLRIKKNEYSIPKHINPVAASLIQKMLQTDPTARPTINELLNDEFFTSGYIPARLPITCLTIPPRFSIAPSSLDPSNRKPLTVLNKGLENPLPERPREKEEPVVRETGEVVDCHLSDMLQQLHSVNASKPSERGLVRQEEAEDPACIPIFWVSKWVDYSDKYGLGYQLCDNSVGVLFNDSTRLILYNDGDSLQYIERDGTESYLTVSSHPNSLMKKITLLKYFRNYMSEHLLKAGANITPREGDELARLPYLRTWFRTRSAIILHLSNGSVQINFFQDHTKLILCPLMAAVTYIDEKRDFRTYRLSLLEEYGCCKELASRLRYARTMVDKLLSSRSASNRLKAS
G9a block: inhibitors of human histone lysine methyltransferase G9a | Q96KQ7 | G9a H3K9 monomethylation, AlphaScreen, 2 h | Potency, µM (titrated, usually from 102 µM), without a hit: at the top dose activity, negative = inhibition, most hits filed as inhibitors | actives 8.8% (n = 350,000); also: potency is read from the fitted curve at half-maximal effect; nearly all actives have a fitted effect of over 75% in size
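Readings reflect AlphaScreen signal from monomethyl-H3K9 antibody detection. HMT at 20 nM; substrate b-H3K9 500 nM; cofactor SAM 20 uM; 2 h RT reaction; compounds tested as titrations in qHTS with 15 min preincubation.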
CCT modulator: modulators of cytosolic chaperonin (CCT/TRiC) activity; purified chaperonin ATPase assay, HTRF ADP detection, 30 min; activity change, % (concentration not given with the values), hits read low; actives 0.3% (n = 360,000); in the data active = activity change below about -30%
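TRiC at 40 or 20 nM final (batch-dependent) in 30 mM Tris pH 7.4, 100 mM KCl, 5 mM MgCl2, 1 mM DTT, with compound at single 76 uM and 10 uM ATP, 30 min at 37 deg C. ADP detected by HTRF Transcreener, 665/615 ratio.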
Active calls of the source: *; u = inconclusive; x = no result given; ! = not confirmed by another sample; [ ] = remark or other dose. This is a sample that favours compounds with a hit; in the whole collection about 10% have one here. Unless noted, calls follow the shape of the dose curve; as a rule, active = well fitted curve in the direction sought with a large enough effect; inconclusive = small, poorly fitted or top-dose-only effect, or another doubt; inactive = no such curve, though single readings can be large; an effect the other way counts as inactive or inconclusive. Unless noted, % is scaled to controls: 0 for no effect and ±100 for the full control effect.

SMILES	MmCpn inh	VDR inhibitor	Sfp PPTase inh	PLK1 PBD block	G9a block	CCT modulator
Cc1ccc(-c2nc(S(=O)(=O)c3ccc(C)cc3)c(N(C)C)o2)cc1	-0.6%	u	u	-6.0%	10µM*	-1.3
Cc1ccc(-n2c(=O)c3sccc3n(CC(=O)NCc3ccco3)c2=O)cc1	-5.5%	4.9%	-5.0%	-5.8%	79.4µM*	-6.3
O=C(CN(Cc1ccco1)C(=O)CNS(=O)(=O)c1ccc(Cl)cc1)NCc1ccc(F)cc1	x	-22.2%	x	26.7µM*	x	-2.1
Clc1cccc(CSc2ccc(-c3cccnc3)nn2)c1	-0.6%	-10.2%	5.6%	-3.1%	-42.0%	0.9
Cc1cc(Cl)ccc1C(=O)C1CCCN(C(=O)c2cccc(N3CCCC3=O)c2)C1 (stereo unspecified)	0.3%	u	12.5%	23.8µM*	6.0%	0.1
CCSc1nc(-c2ccco2)ccc1C#N	-3.1%	-4.6%	-4.8%	u	u	1.0
CCOc1cc(N2CCOCC2)c(OCC)cc1NC(=O)C1CCCC1	-2.4%	-6.5%	8.0%	0.7%	7.94µM*	0.3
COc1ccc(-c2csc(Nc3ccc(S(N)(=O)=O)cc3)n2)cc1OC	-7.9%	-11.0%	-19.7%	8.44µM*	u	0.3
O=C(c1ccc([N+](=O)[O-])cc1)c1cc2ccc(O)cc2oc1=O	1.0%	3.8%	-0.3%	-12.8%	50.1µM*	-0.5
CC1CC(C)CN(CCCNC(=O)c2ccc(N3CCCC3=O)cc2)C1 (stereo unspecified)	2.0%	-4.7%	5.4%	5.7%	7.94µM*	0.7
COc1cccc(C(=O)Nc2sc3c(c2C(=O)O)CCCC3)c1	-3.0%	-14.7%	-0.8%	-19.7%	3.4%	-2.1
CC(=O)N1c2ccc(S(=O)(=O)NCCC(=O)NCc3ccc(N(C)C)cc3)cc2CC1C (stereo unspecified)	0.4%	u	6.9%	10.6µM*	u	-1.1
CN(Cc1ccccc1)S(=O)(=O)c1ccc2[nH]c3c(c2c1)CCCCC3	x	8.5%	x	x	u	x
CCOC(=O)c1c(NC(=O)c2ccccc2C)sc2c1CCCC2	x	79.4µM*	x	x	7.94µM*	x
O=C(c1ccccc1Cl)N1CCCC(c2nc3c(nnn3Cc3ccc(F)cc3F)c(=O)[nH]2)C1 (stereo unspecified)	x	-1.6%	x	x	5.7%[59 µM]	x
CCOc1ccc(C(=O)CCC(=O)N(CC)CC(=O)NCc2cccs2)cc1	-1.2%	-6.4%	x	-7.2%	-1.6%[12.7 µM]	-2.6
Cc1cc(-c2n[nH]c(=S)o2)c(C)n1-c1ccccc1	-1.7%	-7.0%	6.3%	-15.5%	3.98µM*	0.5
CCCn1nc(NC(=O)c2cccc(Cl)c2)c2cc3cccc(C)c3nc21	x	10.3%	x	x	4.6%[59 µM]	x
CC(C)CN1CCc2nc(Nc3ccc(F)cc3F)ncc2C1	x	16.2%	x	x	2.8%[12.7 µM]	x
CN(C)CC(C)(C)CNS(=O)(=O)c1ccc(Cl)c(Cl)c1	0.1%	-22.9%	3.4%	18.9µM*!	u	1.3
CN(NC(=S)Nc1ccc(OC(F)F)cc1)C(=S)Nc1ccc(OC(F)F)cc1	4.6%	4.8%	2.5%	-24.5%	u	1.2
c1ccc(OCCOCCN2CCOCC2)cc1	-0.8%	5.1%	11.2%	-3.7%	24.9%	-3.6
O=S(=O)(NC1CCCCC1Nc1ccccc1)c1ccccc1 (stereo unspecified)	0.6%	10.1%	8.4%	-0.6%	4.6%[59 µM]	-1.2
O=c1c2ccccc2sn1-c1ccc(F)cc1	-2.2%	15.8µM*	x	2.99µM*	2.2%[0.501 µM]	-0.7
Cc1[nH]c2ccc(F)cc2c1CCN(Cc1ccncc1)C(=S)Nc1ccccc1	-16.6%	9.7%	6.8%	1.5%	u	0.8
SMILES	MmCpn inh	VDR inhibitor	Sfp PPTase inh	PLK1 PBD block	G9a block	CCT modulator
CC(Oc1ccccc1)C(=O)Nc1nnc2n1CCS2 (stereo unspecified)	x	3.0%	x	x	1.58µM*	x
CN(C)c1ccc(CNC(=O)CN2C(=O)C3CCCCN3c3ccc(C(=O)N4CCCC4)cc32)cc1 (stereo unspecified)	x	4.3%	x	x	-6.9%[59 µM]	x
COc1ccccc1OCC(=O)Sc1ccc(C)cc1	1.9%	u	-6.4%	2.99µM*	1.5%	-4.0
CCCOP(=O)(c1ccc(N(C)C)cc1)C(O)c1ccc(Cl)cc1 (stereo unspecified)	-1.4%	-16.8%	-19.7%	2.6%	9.6%	0.4
CC1CCCN(C(=O)COC(=O)COc2ccc(C#N)cc2)C1 (stereo unspecified)	0.3%	-4.3%	x	-13.1%	x	-1.5
S=c1nc(-c2cc(Cl)cc(Cl)c2)[nH][nH]1	-29.4%	-20.3%	39.8µM*	23.8µM*	22.4µM*	0.1
CN(C)c1ccc(-c2cncnc2NCCN2CCOCC2)cc1	x	39.8µM*	79.4µM*	x	-1.5%[0.501 µM]	x
Cc1ccc2c(c1)cc1c(=O)n(CC(=O)NCc3ccco3)nc(C)n12	x	9.2%	x	x	10.0%[59 µM]	x
Cc1ccc(-n2ncc(C(=O)NCCc3ccsc3)c2C2CCN(C(=O)OC(C)(C)C)CC2)cc1C	x	17.0%	x	x	-32.7%[59 µM]	x
COCCn1c(C)cc(O)c(C(c2ccccc2Cl)N2CCCCC2)c1=O (stereo unspecified)	x	4.2%	x	x	-0.6%[59 µM]	x
O=S(=O)(c1ccccc1)c1nc(-c2ccccc2F)oc1N1CCOCC1	x	-0.5%	x	x	u	x
O=C(NC1CCCCC1)N(Cc1nc2ccccc2c(=O)[nH]1)C1CCCCC1	1.6%	-7.3%	-25.3%	-1.6%	28.2µM*	2.7
Cc1ccc2nc3sc(C(=O)N4CCOCC4)c(N)c3cc2c1	-0.5%	-1.5%	-10.9%	-10.4%	14.1µM*	-1.4
c1coc(-c2nc(-c3ccco3)c(-c3ccco3)nc2-c2ccco2)c1	-5.7%	39.8µM*	35.5µM*	11.9µM*	11.2µM*	0.2
CCCc1nn2c(=O)c(C(c3ccc(C)cc3)c3c(O)nc4sc(CCC)nn4c3=O)c(O)nc2s1	0.2%	0.7%	9.1%	-19.2%	39.2%	-0.7
O=C(CSc1ccccc1)Nc1ccc(S(=O)(=O)NCC2CCCO2)cc1 (stereo unspecified)	-2.4%	-0.7%	-3.2%	23.8µM*	6.7%[59 µM]	2.0
S=c1[nH]c(-c2ccccc2)cn1/N=C/c1cccs1	-3.0%	-2.7%	u	-2.4%	x	-3.7
Fc1ccccc1/C=N/n1c(C2CCCCC2)n[nH]c1=S	1.4%	-14.0%	u	u	25.1µM*	1.8
Cc1ccc(C2=NN3C(=O)c4ccccc4C3C2)cc1 (stereo unspecified)	-0.2%	-18.2%	11.9%	-3.9%	1.4%	0.0
Cc1cccc(-c2c(O)cc(=O)[nH]c2Cl)c1	-3.7%	-16.4%	u	-15.0%	-42.5%	-4.4
CCOC(=O)CSc1nc2cc3c(cc2cc1C#N)OCCO3	-28.5%	-5.1%	15.9%	-19.6%	0.6%	-39.1*
CC(=O)N1CC[n+]2c(-c3ccc(Cl)cc3Cl)csc21	2.9%	39.8µM*	31.6µM*	u	12.6µM*	-2.7
CCOCCCNC(=O)C1CCN(c2cc(C)nc3c(-c4ccc(Cl)cc4)c(C)nn23)CC1	x	-3.9%	x	x	3.8%[59 µM]	x
COCCn1c(=O)c(-c2cccc(C#N)c2)nc2cnc(N3CCNCC3)nc21	x	-25.1%	4.2%	x	6.0%[12.7 µM]	x
COc1ccccc1C(=O)NC(=S)Nc1ccccc1N1CCCC1	0.4%	x	7.8%	x	u	x

Screens deposited in PubChem BioAssay by National Center for Advancing Translational Sciences (NCATS).
